Measured values taken from PubChem BioAssay (NCI).
The panel holds about 83,000 compounds, 20% with a hit somewhere; the sample as a whole holds those more often.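 Note: values are percent growth. 100 is the growth of untreated cells, values between 100 and 0 indicate rising inhibition; between -100 and 0 indicates cell death.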 A number with no mark means an inactive call. Active and inactive are the calls of the source. The calls were made as follows: active = growth percent below 10; inactive = the rest.

The compounds below were run on MDA-MB-468 breast (assay: NCI-60 one-dose screen, 48 h (100 = growth as untreated, 0 = no growth, -100 = all killed)). Conditions: 10 µM unless noted.

SMILES | growth
CSc1nc2c(c(=O)n1C)CN(Cc1ccccc1)C(=O)CN2 | 71.3%
COc1ccc(-c2nc(Nc3cc(C)[nH]n3)c3ccccc3n2)cc1 | 47.3%
CC(=O)OCC1OC(OCC2OC(OC(C)=O)C(OC(C)=O)C(OC(C)=O)C2OC(C)=O)C(OC(C)=O)C(OC(C)=O)C1OC(C)=O (centres undefined) | 81.3%
COc1ccc(OC)c(/C=C/C(=O)N/N=C/c2ccc(Cl)cc2)c1 | -4.03% (active)
COc1ccc(CCN2C(=O)/C(=C/c3ccc(C4Oc5ccccc5C5CC(c6cccc(OC)c6)=NN54)cc3)SC2=S)cc1 (centres undefined) | 107%
Cc1ccc(N=NC2C(=O)N(c3ccc(Cl)cc3)N(c3ccc(Cl)cc3)C2=O)cc1 | 107%
CCN(CC)c1ccc(/C=C/C=C2\NC(=O)NC2=O)cc1 | -5.35% (active)
CCCCOc1nc2ccc(Cl)cc2cc1/C=C/C(=O)/C=C/c1ccc(Cl)cc1 | 79.5%
O=C1Nc2ccccc2/C1=C/c1cccs1 | -20.2% (active)
CC(Sc1nc2ccccc2c(=O)n1CCc1ccc(S(N)(=O)=O)cc1)C(=O)Nc1ccc(Cl)cc1 (centres undefined) | 84%
O=C(Nc1ccc(-n2ccc3c(NC(=O)c4ccccc4)ncnc32)cc1)Nc1ccc(Cl)c(C(F)(F)F)c1 | -56.3% (active)
O=C(NCCCN1CCCCC1)c1ccc(-c2nc3ccc4[nH]ncc4c3c3c2CCCC3)cc1 | 35.4%
COc1ccc2[nH]c(O)c(/C=c3/ccc4c(c3)N=C(c3ccc(C(F)(F)F)cc3)N=4)c2c1 | 93.8%
CCOc1nc(-c2ccccc2)cc2c(O)c(C(=O)n3nc(C)cc3C)[nH]c(=O)c12 | 99.1%
Cc1cccc(-c2cc(O)c(C(=O)N3CCOCC3)s2)c1 | 14.1%
CC(=O)C1CCC2C3CC(C)=C4CC(O)CCC4(C)C3CCC12C (centres undefined) | 109%
COc1cc(-c2[nH]ncc2Nc2ccc(Cl)cc2)cc(OC)c1OC | 55.7%
C=C1C(=O)O[C@@H]2C[C@@H](C)CCC(=O)[C@](C)(OC(C)=O)C[C@H](OC(=O)/C(C)=C\C)[C@@H]12 | 32.7%
O=C(NCc1ncc[nH]1)c1ccc(-c2nc3ccc4[nH]ncc4c3c3c2CCCC3)cc1 | -47.1% (active)
O=C(Cn1nc(-c2cccc3ccccc23)ccc1=O)NCc1cccc(Cl)c1 | 12.8% [50 µM]

SMILES | growth
Cc1c(C)c2c(c(C)c1NC(=O)CCCCCCC(=O)O)CCC(C)(CCCC(C)CCCC(C)CCCC(C)C)O2 (centres undefined) | 90.1%
Cc1cc(C)c(N2C(=O)CC(Sc3ccccc3N)C2=O)c(C)c1 (centres undefined) | 45.6%
COc1ccc(/C=C(/C(=O)N2CCN(c3ccccc3)CC2)c2cc(OC)c(OC)c(OC)c2)cc1O | 17.6%
COc1ccc(C)cc1OC | 137%
COc1ccc(-c2ccc(NNC(=O)c3ccc(F)cc3)nn2)cc1OC | 56.2%
O=C1NC(=O)C(c2ccccc2)(c2ccccc2)N1Cc1cn(-c2c3ccccc3nc3ccccc23)nn1 | 38.2%
CCN1c2ccccc2C(Cl)(c2ccc(N(C)C)cc2)c2ccccc21 | 86.6%
C/C(=N\O)C(=O)NCCCCCC(=O)Nc1ccccc1 | 114%
CSC1=Nc2c(c(C)c(-c3ccccc3)n2CCCCl)C2=NC(=O)CN12 | 47.3%
Cc1ccc(NC(C(=O)c2ccccc2)c2ccccc2)cc1 (centres undefined) | 8.06% (active)
O=C1C(=O)N(Cc2ccc(-c3ccccc3)cc2)c2ccc(OC(F)(F)F)cc21 | 25%
O=C1N=c2ccccc2=C1c1sc(=S)n(C2CC(=O)N(c3ccc(Cl)cc3)C2=O)c1O (centres undefined) | 95.2%
CC(=O)c1c(O)cc2c3c1OC(C)(C)C1CCC(C)(CC31)O2 (centres undefined) | 85.9%
Clc1ccc(N/N=C/c2ccccn2)nc1 | -48.3% (active)
Nc1cccc(S(=O)(=O)c2cccc(N)c2)c1 | 119%
Cc1ccc(-c2cnc3sc(C(=O)NCCc4ccccc4)c(C)n23)cc1 | 93.1%
Cc1[nH]c(-c2nc3ccccc3[nH]2)c(C)c1C(=O)NNc1ccc(Cl)cc1 | 84.8%
CCN(CC)c1ccc2c(c1)Oc1nc(N)c(C#N)c(N)c1C2Sc1ccc(F)cc1 (centres undefined) | -70.1% (active)
O=C1/C(=C/c2cccc(F)c2)CN(C(=O)C(Cl)Cl)C/C1=C\c1cccc(F)c1 | -47.4% (active)
